The record followed here is the supplement of paper PMC10105736.

Experiment in all cases: MAPPIT interaction score (arbitrary units); higher = stronger binary interaction signal, active = hit call of the paper
One test has as its target CG32846. Conditions: MAPPIT configuration: N-N; pair source set: screen_1;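 active = MAPPIT score above the 99th percentile of random reference set scores in the same batch; inactive = at or below it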.
The target in the next test is Git. Conditions: MAPPIT configuration: N-N; pair source set: screen_2.
The target in the next test is Mst87F. The conditions noted are these: MAPPIT configuration: N-N; pair source set: screen_2.
Another test has as its target CG3517. The conditions noted are these: MAPPIT configuration: N-N; pair source set: Finley_Y2H.
For a further test, the target named is CG34328. Conditions: MAPPIT configuration: N-C; pair source set: screen_3.
The target of a further test is CG32809. Conditions: MAPPIT configuration: N-N; pair source set: Curagen_low_conf.
The target of another test is RhoGAP92B. Conditions: MAPPIT configuration: N-N; pair source set: Curagen_low_conf.
In a further test the target is CG34345. Conditions: pair source set: RRS.
For another test, the target named is CG34168. The conditions noted are these: MAPPIT configuration: N-N; pair source set: Curagen_high_conf.
The target of another test is CG33514. The conditions noted are these: MAPPIT configuration: N-N; pair source set: DPIM.
A further test concerns the target cv. Conditions: MAPPIT configuration: N-N; pair source set: DPIM.
The target of the next test is dah. The conditions noted are these: MAPPIT configuration: N-N; pair source set: DPIM.
A further test has as its target CG3557. The conditions noted are these: MAPPIT configuration: N-N; pair source set: Curagen_low_conf.
For the next test, the target named is Mst84Db. The conditions noted are these: MAPPIT configuration: N-N; pair source set: Curagen_low_conf.
A further test addresses CG3356. The conditions noted are these: MAPPIT configuration: N-N; pair source set: Lit-BS-16.
The target in the next test is sinah. The conditions noted are these: MAPPIT configuration: N-N; pair source set: screen_1.
A further test deals with CG34149. The conditions noted are these: MAPPIT configuration: N-C; pair source set: RRS.
The next test deals with CG3473. Conditions: MAPPIT configuration: N-N; pair source set: screen_2.
A further test deals with Ubc2. Conditions: MAPPIT configuration: N-N; pair source set: screen_2.
The next test concerns the target CG3457. The conditions noted are these: MAPPIT configuration: N-N; pair source set: Finley_Y2H.
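Further: HEK293T cells with Epo stimulation, STAT-responsive firefly luciferase reporter, fold induction versus unstimulated cells divided by the larger fold induction of two negative controls lacking either bait or prey.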

B1: unk (protein)
chain: MLANETNKLLLSSQQEKPNHYTYLKEFRVEQCQSFLQHKCNQHRPFVCFNWHFQNQRRRRPVRKRDGTFNYSADNYCTKYDETTGICPEGDECPYLHRTAGDTERRYHLRYYKTCMCVHDTDSRGYCVKNGLHCAFAHGMQDQRPPVYDIKELETLQNAESTLDSTNALNALDKERNLMNEDPKWQDTNYVLANYKTEPCKRPPRLCRQGYACPQYHNSKDKRRSPRKYKYRSTPCPNVKHGEEWGEPGNCEAGDNCQYCHTRTEQQFHPEIYKSTKCNDVQQAGYCPRSVFCAFAHVEPCSMDDPRENSLSASLANTSLLTRSSAPINIPNTTLSNSINDFNSGSFAVNIPSSSLTYSPTNHANLFNVDAFNYGGSNKLSNSLSATQNDSSLFFPSRIISPGFGDGLSISPSVRISELNTIRDDINSSSVGNSLFENTLNTAKNAFSLQSLQSQNNSDLGRITNELLTKNAQIHKLNGRFEDMACKLKIAELHRDKAKQEAQEWKERYDLAQIQLNLPAELRDLSIQKLKQLQSKLRTDLEEVDKVLYLENAKKCMKCEENNRTVTLEPCNHLSICNTCAESVTECPYCQVPVITTHT
For the molecule B1, the MAPPIT interaction score with CG32846 is -2.23 (inactive); in the test with Git it was 1.05 (inactive); with Mst87F, 0.54 (inactive).

B2: MED4 (protein)
chain: MSFHLSTKERLLLLIDDIEMIAKELIEQAHQKISSTELVDLLDLLVAKDEEFRKMLELAEEQAKVEEAMDQLRAKVEVHDREIQKLQKSLKDAELILSTAIFQARQKLASINQANKRPVSSEELIKYAHRISSANAVSAPLTWCIGDLRRPYPTDIEMRNGLLGKSEQNINGGTVTHQNSGMPSEQQRTLSGSAGSGSGSGAGGEVPNAFQNQFNWNLGELHMTMGASGNTVALETRAQDDVEVMSTDSSSSSSSDSQ
In the case of B2, the MAPPIT interaction score with CG3517 was 1.9 (inactive).

B3: betaTub85D (protein)
chain: MREIVHIQAGQCGNQIGGKFWEVISDEHCIDATGTYYGDSDLQLERINVYYNEATGAKYVPRAILVDLEPGTMDSVRSGAFGQIFRPDNFVFGQSGAGNNWAKGHYTEGAELVDSVLDVVRKESEGCDCLQGFQLTHSLGGGTGSGMGTLLISKIREEYPDRIMNTFSVVPSPKVSDTVVEPYNATLSVHQLVENTDETYCIDNEALYDICFRTLKLTTPTYGDLNHLVSATMSGVTTCLRFPGQLNADLRKLAVNMVPFPRLHFFMPGFAPLTSRGSQQYRALTVPELTQQMFDAKNMMAACDPRHGRYLTVAAIFRGRMSMKEVDEQMLNIQNKNSSFFVEWIPNNCKTAVCDIPPRGLKMSATFIGNSTAIQELFKRVSEQFTAMFRRKAFLHWYTGEGMDEMEFTEAESNMNDLVSEYQQYQEATADEEGEFDEDEEGGGDE
For B3, the MAPPIT interaction score with CG34328 was 4.11 (active).

B4: Nup62 (protein)
chain: MVFQLPTTTAAPTGGATSSFSFGLSTGTPAAAPASGAATTAPATKTTFSFGTPAPTAGIGGGDADNSKAQAPPAFGFGLGSGTASAPLTLGTQAAANPASTTSATATGTSAAPPAFGGFTAQPAASVVPTIATSAPNTAATTTGLLGGSGLGAPKTTAAASTTLTAAPSAIASTQGAAPAPTLSTGGAFANLTTETKTTDSSAVSTASQLSYHQLEEHINKWTLEFEEQEKVFTEQATQINAWDKLLISNNGKIVELNDAVKKVKTDQQVLDQELEFIATQQKELEDSLGPLEKEFVNLPRVDMERSQTYLMVENLDTQLKQMSEDLKEIIDNLNEANKGQDTTDPIIQIGKILNAHMNSLQWIESQSTNISKKLEDIGKIQDSQKRDIFRAPF
On to B4, for which the MAPPIT interaction score with CG32809 was 2.19 (inactive); with RhoGAP92B, 0.00556 (inactive).

B5: MCU (protein)
chain: MSRNRAAMVSAFRLFLRPATTTTHRSLALRLAPGTTFALHLRPCHELQQHRSFASTAEDGETDKHKKPTTGEDIYVEYVNGMPHMTVRLPSRNELCQFALKPISHNVGDLLAMLRAEDRGIDRAAVINKHGVRIASSCTIESLLDDSFSIQINNRTLDVNPPKRDKVTLESMDKVGDVRKVIAQLYEAFNVGEYQLEKSNQLAKELETLRYELEPLEEKKLELSKKAARRTNFMTWMGLGLMSVQFGILARLTWWEYSWDIMEPVTYFVTYGTTMAMYAYYCVTKREYMMEDVKNREFSLSLYRNAKKVQFDVEHYNELKRKSAELEYNLRRINDPLNMQLPSHLVRTQENTPPTLTEEKAERKYT
B5: the MAPPIT interaction score in the test with CG34345 (MAPPIT configuration: N-C) was 0.433 (inactive); in the test with CG34345 (MAPPIT configuration: N-N) it was 0.157 (inactive).

B6: Mob2 (protein)
chain: MNWAISNLTGGNRVSRAILVRYSSVPLADATNDGSSTAPQTPTASTPRPSSSHSSLSSTFAATFLHASSRHIPGRAVPRQNANGQNGGKGNASGAGGGAGGGGAGGASGGTGGTGAQAAGQLSLPLDVEETVTCFCRKARRKERDGDQNSTDTKLYLEESVLERKLPEADLKALVDLPAGLDYNEWLASHTLALFEHVNLVYGTISEFCTQSGCADMTGPGNRTYLWFDEKGKKTRVAAPQYIDYVMTFTQKTVSDESIFPTKYANEFPGSFESIARKILRLQFHVIAHLYAAHFREIALLGLHTHLNLTFAHLTALHRRFNLIDEKETDVLRDLEVALRLTDDTGGCQDATSTTSSVHDHSHSGDLQHQSLQQQQQHHNSSSNSTSSAEAFHVNSQSNNGSTSASASVSLIDGDAVAPPICTQPEAGAGCKPAGSSGLLGGILGDLTSGEFGDTTRYCTSAVPQAAAAAGAGVGGTAIGATDAAALNNGAGALHLNFSNNNNNNHNLNHHHHHHHHHGHHGHHHAAQQQQQHSGLIQCNAAGGGGNATGVATGGATAAASSTTTA
Regarding B6, the MAPPIT interaction score in the test with CG34168 is 0.212 (inactive).

B7: RpS21 (protein)
chain: MENDAGENVDLYVPRKCSASNRIIHAKDHASVQLSIVDVDPETGRQTDGSKTYAICGEIRRMGESDDCIVRLAKKDGIITKNF
As for B7, the MAPPIT interaction score with CG33514 is 0.423 (inactive); with cv it was -0.17 (inactive); with dah, -0.359 (inactive).

B8: tos (protein)
chain: MGITGLIPFVGKASSQLHLKDIRGSTVAVDTYCWLHKGVFGCAEKLARGEDTDVYIQYCLKYVNMLLSYDIKPILVFDGQHLPAKALTEKRRRDSRKQSKERAAELLRLGRIEEARSHMRRCVDVTHDMALRLIRECRSRNVDCIVAPYEADAQMAWLNRADVAQYIITEDSDLTLFGAKNIIFKLDLNGSGLLVEAEKLHLAMGCTEEKYHFDKFRRMCILSGCDYLDSLPGIGLAKACKFILKTEQEDMRIALKKIPSYLNMRNLEVDDDYIENFMKAEATFRHMFIYNPLERRMQRLCALEDYETDERYCSNAGTLLEDSEQALHLALGNLNPFSMKRLDSWTPEKAWPTPKNVKRSKHKSIWQTNFQSENTHTPKKENPCALFFKKVDFVGKTLNEEIEANQRLEQAKQTEAELFNMYSFKAKRRRSPSREDSVDQERTPPPSPVHKSRHNPFAKERTGEEANQRSPVVCENASLLRLLSPKKASPLDGEAGVKKVDSLKRSIFAKEQVQIRSRFFATQDEQTRLQREHLRDTENDDMDEQKLSSHSGHKKLRLVCKDIPGKNPIRQRCSSQISDGETDTDTTASSLLESQDKGVPSPLESQEDLNNSQPQIPTEGNTNSTTIRIKSLDLLLENSPEPTQESDRNNNDAIILLSDDSCSSDQRASSTSSSSQQRQNFLPTSKRRVGLSKPSTAKKGTPKSRTNGKLGAVSQNQTKLSMFGFQTKPVLK
For the molecule B8, the MAPPIT interaction score with CG3557 is 0.0573 (inactive); in the test with Mst84Db it was -0.0214 (inactive).

B9: Ubc4 (protein)
chain: MANMAVSRIKREFKEVMRSEEIVQCSIKIELVNDSWTELRGEIAGPPDTPYEGGKFVLEIKVPETYPFNPPKVRFITRIWHPNISSVTGAICLDILKDNWAAAMTLRTVLLSLQALLAAAEPDDPQDAVVAYQFKDKYDLFLLTAKHWTNAYAGGPHTFPDCDSKIQRLRDMGIDEHEARAVLSKENWNLEKATEGLFS
As for B9, the MAPPIT interaction score was 0.159 (inactive) with CG3356 and 2.14 (inactive) with sinah.

B10: Cyp4d2 (protein)
chain: MLGVVGVLLLVAFATLLLWDFLWRRRGNGILPGPRPLPFLGNLLMYRGLDPEQIMDFVKKNQRKYGRLYRVWILHQLAVFSTDPRDIEFVLSSQQHITKNNLYKLLNCWLGDGLLMSTGRKWHGRRKIITPTFHFKILEQFVEIFDQQSAVMVEQLQSRADGKTPINIFPVICLTALDIIAETAMGTKINAQKNPNLPYVQAVNDVTNILIKRFIHAWQRVDWIFRLTQPTEAKRQDKAIKVMHDFTENIIRERRETLVNNSKETTPEEEVNFLGQKRRMALLDVLLQSTIDGAPLSDEDIREEVDTFMFEGHDTTTSAISFCLYEISRHPEVQQRLQQEIRDVLGEDRKSPVTLRDLGELKFMENVIKESLRLHPPVPMIGRWFAEDVEIRGKHIPAGTNFTMGIFVLLRDPEYFESPDEFRPERFDADVPQIHPYAYIPFSAGPRNCIGQKFAMLEMKSTVSKLLRHFELLPLGPEPRHSMNIVLRSANGVHLGLKPRA
B10: the MAPPIT interaction score with CG34149 is -1.31 (inactive).

B11: Iru (protein)
chain: MAEAMVVEDRPAEAKRFFCHMCNVEINIPNSDFTCPLCANGFVEELPANAPEMDSSTAGASGSARSGSSGSGSSGSHDTLSRGSSSSGSQVNVESLRNDIVSLLNMRNVPNLEITIEPNRRHSNVLHLGGFGGPSGSDSARGLTAGGRVRPANLDRLDNVLFDFLQSLPLAGATAEIVTGPGGGGVGGGGNSHMFFMGNPGDYAWGREGLDTIVTQMLNQMETSGPPPLSAQRINEIPNVQINAEEVNRKIQCSICWDDFKIDETVRKLPCSHLYHENCIVPWLNLHSTCPICRKSLADDGNDADDEFVMLDAFGPEMAADGSNSERRSASTATGTDNPSPANNPSQAAAEGGRTRPDANPAQAARNNIFTFDDDNMFLD
Consider B11, for which the MAPPIT interaction score in the test with CG3473 is 0.831 (inactive); in the test with Ubc2 it was 0.234 (inactive).

B12: Cog6 (protein)
chain: MSSTQEKPEELDRIQKRVNKILEARLESDKDTLDALSGLSTFFTENTLQNRRNLRSQIEHRSVGINENFLKAFRQVKLSLDAVCEDLDTMATSVETMKSDLETSKALTKDLIKQTNTMQRERDRLEVHKQIAQAFLARFQLSGAEHQLLYGAAKDAPIVADFFRVLDRVQSIHADCRLLMQCGYQTAAIDIMEEMTLHQEGALERLYRWTQNHCRSLENNEIGPLIVEAMSRLQDRPVLFKYVIDEYAIARRAVLVRQFIEALTEGGPGGNPKPIELHAHDPKRYIGDMFAWLHQSIPTEKENLSLLFKKCDKQDISDQLQNALGYIADGVCHPLKVRVETILQAEKDTIVLFTISNLLRFYQQIMRQVVQGGSLEECLVELQKSSEQIYLGALAAQVRSVLQRPSGGSGLALEPPQRDLVPPPSVARLLNMLKEILSVATMVDGRQADITKIVSCVIDPLLQSVQESAAHLPTVDMGVYLLNCLHHMQSSLAVYEYMDERVERLQAQSDAQLDTLTSEQASSLVANLNLGPIYAILQSNQSKIETNLLKIFMSKMDAFLELPDVLLLPQVQLIMSSSHRAAVQKRSFNVIVAIYKQIYERVHDPANGFEQPEQLLHRTPEQVAHILTST
Regarding B12, the MAPPIT interaction score in the test with CG3457 was 0.308 (inactive).
